Screening results as filed in PubChem BioAssay.
Many of the other results were omitted from the sample, so hits are more common in it than they were.
Pf Dd2 inh: Plasmodium falciparum Dd2 growth inhibition; P. falciparum Dd2 growth, SYBR Green, 72 h; Potency, µM (highest dose often 28.9 µM), hits mostly inhibitors; hit rate 4.3% among 120,000; active means well fitted inhibition curve with a large enough effect; further: nearly all actives have a fitted effect of over 65% in size
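Readout: SYBR Green fluorescence, 485 nm excitation, 535 nm emission, after ~16 h lysis at 37C. Before that, Dd2-infected red cells (2.5% hematocrit) grew 72 h with compound, 29 uM top final concentration.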
Numbers stand for hits; 0 = inactive; [ ] = another dose, or the depositor's remark.

SMILES	Pf Dd2 inh
Cc1cccc(C)c1OCCn1c(C2CC(=O)N(Cc3ccc(F)cc3)C2)nc2ccccc21 (stereo not drawn)	2.5µM
COc1ccc(C2Cn3cnc(C(=O)N4CCC(C(=O)Nc5ccc(C)cc5C)CC4)c3CO2)cc1 (stereo not drawn)	0
O=C(Nc1cccc(Cl)c1F)N1CCC(OC2CCN(Cc3ccccc3)CC2)CC1	6.31µM
Cc1ccc([C@H]2C[C@@H](O)[C@@H](O)[C@@H]2NCC(C)(C)O)cc1	0
CCc1noc(-c2cn(C3CCN(C(=O)c4cccc(C#N)c4)CC3)nn2)n1	0
O=C1NCCOCCN(S(=O)(=O)c2cccnc2)[C@H]2CCC[C@@H]12	0
Cc1ccc2oc(=O)c3cnn(CC(=O)N4CCN(c5ccccc5)CC4)c3c2c1	0[5.79 µM]
CC1=C[C@@H](CNCc2ccco2)[C@H](C(C)C)C[C@H]1Cc1nnc(C(C)(C)C)o1	13µM
c1ccc(-n2cc(CN3CCCC3c3nc4ccccc4s3)nn2)cc1 (stereo not drawn)	0
COc1ccc(C(=O)N[C@@H]2C=C[C@@H](c3c(C)nn(-c4ccc(C(F)(F)F)cc4)c3C)C2)cc1	0
Cc1cc(C)c([S+](=O)([O-])c2nnn3c2nc(N2CCC(F)CC2)c2ccccc23)c(C)c1	11µM
O=C1NCCCCCCN(Cc2ccncc2)[C@@H]2CN(C3CCOCC3)CC[C@@H]12	0
CCC1=NS(=O)(=O)c2cc(NC(C)=O)ccc2N1CC(C)C	0
CCOc1ccccc1N1CC(c2nc3ccccc3n2CCCCOc2cc(C)ccc2C)CC1=O (stereo not drawn)	0
CCOC(=O)c1ccc(NC(=O)CC2Sc3ccc(C(F)(F)F)cc3NC2=O)cc1 (stereo not drawn)	0[0.594 µM]
Cc1ccc(C(=O)NC(C(=O)NC2CC2)C2CCN(C(=O)c3ccc4c(c3)OCO4)CC2)cc1 (stereo not drawn)	0
Cc1ccccc1-c1nc(Cn2ccnc2C(C)C)c(C)o1	11µM
COCCN1CCCC2(CCN(c3nc4c(c(=O)[nH]c(=O)n4C)n3C)C2)C1=O (stereo not drawn)	0
COc1ccccc1-c1nc2cnccn2c1NCCC(=O)Nc1ccc2c(c1)OCO2	0
O=C(NCc1ccccc1)N1Cc2[nH]cnc2C[C@H]1c1nc(-c2ccc3c(c2)OCO3)no1	0
COc1ccc(N2CCN(C(=O)CSc3nc(-c4ccccc4)no3)CC2)cc1	2.8µM
CN(C)C[C@H]1O[C@@H](CO)[C@@H](O)[C@H]1N1CCN(c2ccc(F)cc2)CC1	0
Cc1cccc(Nc2c3c(nc4nncn24)CCC3)c1	0
COc1ccc(S(=O)(=O)N2CCC(c3noc(-c4ccncc4)n3)C2)cc1 (stereo not drawn)	0[5.79 µM]
Cc1ccc(CNC(=O)c2ccc3nc(SCc4ccc(F)cc4)[nH]c3c2)cc1	0
SMILES	Pf Dd2 inh
COc1ccc(N2CCN(CC(O)COc3ccc(C(C)(C)C)cc3)CC2)cc1 (stereo not drawn)	0
Cc1ccc(Cl)cc1N1CCN(C(=O)CCC(=O)Nc2ccc3nc(N4CCC(C)CC4)cc(C)c3c2)CC1	3.5µM
Fc1ccc(CN2CC[C@H](c3nc4cc(Cl)ccc4o3)C2)cc1F	0
CN(C)c1ccc(CN2CC[C@H](c3nnc(-c4ccco4)o3)C2)cc1	0
CN(C)CCNC(=O)c1ccc(-c2nn(C)c(=O)c3ccccc23)cc1	0
CCn1ncc(CN2CCCC23CCN(c2ccc(C(F)(F)F)cn2)CC3)c1C	10µM
COCC(=O)Nc1ccc([C@@H](O)[C@H]2COCC(=O)N2Cc2ccccc2F)cc1	0
Cc1ccc(-n2nc(C(=O)N3CCN(c4cc(C)ccc4C)CC3)c3c4ccccc4n(C)c3c2=O)cc1	0
CCN(CC)C(=O)c1sc2c(c1C)c(=O)n(-c1ccccc1)c(=O)n2Cc1cc(=O)n2ccccc2n1	0
COCCOc1cc(C)c2c(c1C)C[C@H](C(C)C(=O)N1CCC(O)CC1)CC2 (stereo partly drawn)	0
COc1ccc([C@@H](NC(=O)c2ccc3cccc(F)c3n2)C2CC(O)C2)cn1 (stereo partly drawn)	0
COCc1nc(C2CCCN(C(=O)c3cccc(OC)c3OC)C2)no1 (stereo not drawn)	0
O=C([C@@H]1C[C@H](F)CN1C(=O)Cc1ccccc1F)N1CCCCC1	0
CN(Cc1ccccc1)C(=O)C1CCN(c2ncncn2)CC1	0
O=C1NCCCCCN(C(=O)Nc2ccccc2F)[C@H]2CCCC[C@@H]12	0
O=C(NC1CCCCCC1)c1ccc2c(c1)sc1nc(-c3ccc(F)cc3)cn12	0
Cc1ccc(-c2noc([C@@H]3CCCN3C(=O)Cc3ccccc3)n2)cc1	0
O=C(c1ccc2cccc(F)c2n1)N1CCOc2ccc(Cl)cc2C1	0
Cc1ccc(C2=NC3(CCN(C(=O)c4ccn[nH]4)CC3)ON2)cc1	0
COc1ccccc1NC(=O)CN1C(=O)C2(SCC(=O)N2c2ccc(C)c(C)c2)c2ccccc21 (stereo not drawn)	10µM
